Here are results for 8 sequences from PMC7862700, “An all-to-all approach to the identification of sequence-specific readers for epigenetic DNA modifications on cytosine”.

Test in all cases: DAPPL (digital affinity profiling via proximity ligation, sequencing); 10 mM Tris-HCl pH 7.5, 50 mM NaCl, 1 mM DTT, 4% glycerol, room temperature, 30 min; GST-TFs on glutathione beads, 16-mer random dsDNA library, 0.1% formaldehyde crosslink after washing; high values mean tight binding
For one assay, the target named is T1, FEV (Homo sapiens, UniProt Q99581 1-238).
T1 sequence: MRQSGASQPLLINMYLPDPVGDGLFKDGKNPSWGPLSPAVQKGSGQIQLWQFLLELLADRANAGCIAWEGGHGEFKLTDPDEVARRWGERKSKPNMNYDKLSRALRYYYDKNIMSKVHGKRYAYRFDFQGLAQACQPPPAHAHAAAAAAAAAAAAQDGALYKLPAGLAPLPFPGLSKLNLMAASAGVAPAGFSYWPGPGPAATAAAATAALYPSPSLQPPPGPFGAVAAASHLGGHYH
Conditions: protein: recombinant; tags: N-terminal GST; dsDNA, one strand shown. In outline: (§1)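 A tag-only sample was pooled with DNA-barcoded human transcription factors that had been expressed in yeast as GST fusions and captured on glutathione beads. The pools were incubated for 30 min at room temperature with 200 nmole of a random double-stranded 16-mer DNA library in Tris/NaCl/DTT/glycerol buffer, then washed, crosslinked with 0.1% formaldehyde, proximity-ligated (BsaI/T4 ligase, 1 h, 37 °C), PCR-amplified and sequenced on an Illumina NextSeq500. Binding signal is each hexamer's read frequency for a factor divided by its frequency for the tag-only sample.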

The next assay addresses ETV5 (Homo sapiens, UniProt P41161 1-510). The following applies: protein: recombinant; tags: N-terminal GST; dsDNA, one strand shown. In outline: as §1
A further assay concerns the target HSF1 (Homo sapiens, UniProt Q00613 1-529). Conditions: protein: recombinant; tags: N-terminal GST; chain copies: 3; dsDNA, one strand shown. Put shortly:
as §1

The target of a further assay is T2, SPIC (Homo sapiens, UniProt Q8N5J4 1-248).
T2 sequence: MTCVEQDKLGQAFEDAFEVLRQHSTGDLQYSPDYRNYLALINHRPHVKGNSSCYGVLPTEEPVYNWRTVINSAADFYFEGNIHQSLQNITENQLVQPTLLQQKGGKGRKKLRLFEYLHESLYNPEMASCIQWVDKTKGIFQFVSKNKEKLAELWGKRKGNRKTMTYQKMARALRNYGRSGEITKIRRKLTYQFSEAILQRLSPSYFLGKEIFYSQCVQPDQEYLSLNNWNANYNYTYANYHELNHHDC
Conditions: protein: recombinant; tags: N-terminal GST; dsDNA, one strand shown. Put shortly:
as §1

A further assay addresses ELF4 (Homo sapiens, UniProt Q99607 1-663). Conditions: protein: recombinant; tags: N-terminal GST; dsDNA, one strand shown. In outline:
as §1

A further assay concerns the target T3, ELK4 (Homo sapiens, UniProt P28324-2 1-405).
T3 sequence: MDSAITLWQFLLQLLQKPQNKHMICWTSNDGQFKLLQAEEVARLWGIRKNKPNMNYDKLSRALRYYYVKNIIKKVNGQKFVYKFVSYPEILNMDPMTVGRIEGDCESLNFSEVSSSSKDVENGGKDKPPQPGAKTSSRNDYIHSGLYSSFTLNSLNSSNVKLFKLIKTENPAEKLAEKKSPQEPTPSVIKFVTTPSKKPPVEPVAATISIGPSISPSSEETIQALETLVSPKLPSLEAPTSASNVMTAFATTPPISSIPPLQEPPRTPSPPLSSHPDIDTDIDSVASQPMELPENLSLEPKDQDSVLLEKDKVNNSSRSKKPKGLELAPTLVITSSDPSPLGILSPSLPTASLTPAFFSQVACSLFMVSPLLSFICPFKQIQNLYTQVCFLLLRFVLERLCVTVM
Conditions: protein: recombinant; tags: N-terminal GST; dsDNA, one strand shown. Put shortly: as §1

The target in another assay is T4, ETV2 (Homo sapiens, UniProt O00321 1-342).
T4 sequence: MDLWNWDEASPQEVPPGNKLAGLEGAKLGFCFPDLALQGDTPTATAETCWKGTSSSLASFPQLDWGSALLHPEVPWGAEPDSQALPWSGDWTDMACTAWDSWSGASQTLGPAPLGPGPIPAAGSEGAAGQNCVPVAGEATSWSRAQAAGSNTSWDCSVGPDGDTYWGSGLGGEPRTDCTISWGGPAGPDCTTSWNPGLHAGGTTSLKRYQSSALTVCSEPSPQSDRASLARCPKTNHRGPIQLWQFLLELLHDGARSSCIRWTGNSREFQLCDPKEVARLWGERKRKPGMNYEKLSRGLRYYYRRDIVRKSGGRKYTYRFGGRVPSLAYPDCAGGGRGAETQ
The following applies: protein: recombinant; tags: N-terminal GST; dsDNA, one strand shown. In outline: as §1

A further assay concerns the target T5, ELF3 (Homo sapiens, UniProt P78545 1-371).
T5 sequence: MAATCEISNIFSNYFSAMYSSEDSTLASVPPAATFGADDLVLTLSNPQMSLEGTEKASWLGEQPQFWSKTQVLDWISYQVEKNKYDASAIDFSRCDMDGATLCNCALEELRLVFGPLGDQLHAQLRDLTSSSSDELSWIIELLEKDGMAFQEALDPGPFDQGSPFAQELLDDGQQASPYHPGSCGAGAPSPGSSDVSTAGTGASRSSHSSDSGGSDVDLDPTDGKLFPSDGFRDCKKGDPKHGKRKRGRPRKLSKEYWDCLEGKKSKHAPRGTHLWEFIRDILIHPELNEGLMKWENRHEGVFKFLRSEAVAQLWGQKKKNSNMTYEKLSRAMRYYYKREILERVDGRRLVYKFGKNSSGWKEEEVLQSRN
Conditions: protein: recombinant; tags: N-terminal GST; dsDNA, one strand shown. Put shortly: as §1

Another assay addresses CRX (Homo sapiens, UniProt O43186 1-299). The following applies: protein: recombinant; tags: N-terminal GST; dsDNA, one strand shown. In outline: as §1
A further assay concerns the target ETV1 (Homo sapiens, UniProt P50549 1-477). The following applies: protein: recombinant; tags: N-terminal GST; dsDNA, one strand shown. Put shortly:
as §1

Sequence of ETV1 (P50549 whole entry): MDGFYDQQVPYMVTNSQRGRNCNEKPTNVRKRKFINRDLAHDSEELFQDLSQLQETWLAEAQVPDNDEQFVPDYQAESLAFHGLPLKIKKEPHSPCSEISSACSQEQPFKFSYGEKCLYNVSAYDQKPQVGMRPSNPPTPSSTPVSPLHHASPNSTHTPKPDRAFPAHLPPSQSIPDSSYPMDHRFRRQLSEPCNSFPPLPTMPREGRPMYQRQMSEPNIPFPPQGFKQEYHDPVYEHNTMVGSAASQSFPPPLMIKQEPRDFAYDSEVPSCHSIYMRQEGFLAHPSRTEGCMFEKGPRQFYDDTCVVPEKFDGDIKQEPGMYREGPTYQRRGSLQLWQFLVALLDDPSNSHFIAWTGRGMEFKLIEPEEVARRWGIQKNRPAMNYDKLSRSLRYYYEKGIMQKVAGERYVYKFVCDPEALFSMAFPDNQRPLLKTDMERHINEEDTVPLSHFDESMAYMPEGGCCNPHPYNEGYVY
Sequence of HSF1 (Q00613 whole entry): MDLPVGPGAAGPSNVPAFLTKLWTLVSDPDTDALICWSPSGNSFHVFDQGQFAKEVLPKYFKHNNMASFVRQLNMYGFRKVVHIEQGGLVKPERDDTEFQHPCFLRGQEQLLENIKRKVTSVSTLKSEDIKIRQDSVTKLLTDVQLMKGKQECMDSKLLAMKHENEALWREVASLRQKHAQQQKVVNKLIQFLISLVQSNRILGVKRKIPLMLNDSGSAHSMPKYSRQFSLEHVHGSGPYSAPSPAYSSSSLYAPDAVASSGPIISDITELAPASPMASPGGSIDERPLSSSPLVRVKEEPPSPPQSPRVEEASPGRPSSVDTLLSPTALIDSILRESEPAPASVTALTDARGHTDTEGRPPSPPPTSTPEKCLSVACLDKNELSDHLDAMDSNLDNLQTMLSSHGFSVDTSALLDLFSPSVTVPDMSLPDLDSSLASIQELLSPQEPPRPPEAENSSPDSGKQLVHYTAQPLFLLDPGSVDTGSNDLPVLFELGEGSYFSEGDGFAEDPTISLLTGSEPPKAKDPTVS
Sequence of ETV5 (P41161 whole entry): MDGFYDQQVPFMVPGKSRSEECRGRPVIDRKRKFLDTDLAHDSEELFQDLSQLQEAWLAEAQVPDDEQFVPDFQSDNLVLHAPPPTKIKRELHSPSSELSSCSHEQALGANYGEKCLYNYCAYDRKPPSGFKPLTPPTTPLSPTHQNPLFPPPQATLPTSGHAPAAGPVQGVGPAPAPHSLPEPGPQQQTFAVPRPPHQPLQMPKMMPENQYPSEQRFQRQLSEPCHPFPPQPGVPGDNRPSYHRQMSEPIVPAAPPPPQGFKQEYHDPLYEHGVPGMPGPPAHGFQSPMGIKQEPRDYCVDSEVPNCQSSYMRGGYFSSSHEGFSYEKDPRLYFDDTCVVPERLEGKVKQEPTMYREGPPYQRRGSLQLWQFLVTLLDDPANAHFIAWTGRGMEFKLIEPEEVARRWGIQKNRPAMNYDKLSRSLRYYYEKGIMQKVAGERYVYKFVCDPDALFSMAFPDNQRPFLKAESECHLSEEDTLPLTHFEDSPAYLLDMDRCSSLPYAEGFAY
Sequence of CRX (O43186 whole entry): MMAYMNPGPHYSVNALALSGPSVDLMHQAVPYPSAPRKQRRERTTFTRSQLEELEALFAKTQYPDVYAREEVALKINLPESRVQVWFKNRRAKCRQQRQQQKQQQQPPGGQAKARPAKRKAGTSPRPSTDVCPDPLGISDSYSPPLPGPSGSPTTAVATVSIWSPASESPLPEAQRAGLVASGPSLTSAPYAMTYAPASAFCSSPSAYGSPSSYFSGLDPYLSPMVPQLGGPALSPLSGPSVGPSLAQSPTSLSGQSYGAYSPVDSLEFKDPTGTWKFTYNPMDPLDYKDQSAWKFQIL
Sequence of ELF4 (Q99607 whole entry): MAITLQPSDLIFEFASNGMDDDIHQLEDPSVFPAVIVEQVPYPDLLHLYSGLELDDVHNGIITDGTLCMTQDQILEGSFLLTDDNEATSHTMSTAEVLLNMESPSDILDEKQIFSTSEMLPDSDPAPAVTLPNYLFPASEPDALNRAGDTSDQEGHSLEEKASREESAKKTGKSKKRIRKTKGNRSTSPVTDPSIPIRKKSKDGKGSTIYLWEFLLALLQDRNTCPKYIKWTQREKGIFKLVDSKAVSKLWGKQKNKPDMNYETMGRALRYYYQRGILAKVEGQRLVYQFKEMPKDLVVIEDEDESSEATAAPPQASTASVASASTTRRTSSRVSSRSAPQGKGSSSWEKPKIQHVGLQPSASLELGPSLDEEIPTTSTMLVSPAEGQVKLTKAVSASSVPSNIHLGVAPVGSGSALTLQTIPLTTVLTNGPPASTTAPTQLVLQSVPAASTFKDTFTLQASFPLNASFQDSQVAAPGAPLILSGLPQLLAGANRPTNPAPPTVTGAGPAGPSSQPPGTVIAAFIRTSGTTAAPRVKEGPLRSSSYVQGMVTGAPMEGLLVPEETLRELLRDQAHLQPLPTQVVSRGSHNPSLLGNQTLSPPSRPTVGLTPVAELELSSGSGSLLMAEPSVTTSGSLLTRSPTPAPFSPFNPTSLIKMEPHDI

Turning to TCCTAG, the binding signal was 1.19 fold enrichment (6-mer frequency, TF over GST control) with FEV; 1.33 fold enrichment (6-mer frequency, TF over GST control) in the assay with ETV5; 1.45 fold enrichment (6-mer frequency, TF over GST control) in the assay with HSF1; 1.2 fold enrichment (6-mer frequency, TF over GST control) with SPIC; 1.29 fold enrichment (6-mer frequency, TF over GST control) in the assay with ELF4; 1.24 fold enrichment (6-mer frequency, TF over GST control) in the assay with ELK4. The binding signal with ETV2 was 1.23 fold enrichment (6-mer frequency, TF over GST control); with ELF3 it was 1.2 fold enrichment (6-mer frequency, TF over GST control); with CRX it was 1.29 fold enrichment (6-mer frequency, TF over GST control); with ETV1, 1.41 fold enrichment (6-mer frequency, TF over GST control).
AAGGAT: the binding signal with FEV is 1.1 fold enrichment (6-mer frequency, TF over GST control); with ETV5, 1.17 fold enrichment (6-mer frequency, TF over GST control); with HSF1, 1.5 fold enrichment (6-mer frequency, TF over GST control); in the assay with SPIC, 1.09 fold enrichment (6-mer frequency, TF over GST control); in the assay with ELF4 it was 1.13 fold enrichment (6-mer frequency, TF over GST control); with ELK4, 1.08 fold enrichment (6-mer frequency, TF over GST control). The binding signal is 1.24 fold enrichment (6-mer frequency, TF over GST control) in the assay with ETV2; 1.13 fold enrichment (6-mer frequency, TF over GST control) with ELF3; 1.97 fold enrichment (6-mer frequency, TF over GST control) with CRX; 1.12 fold enrichment (6-mer frequency, TF over GST control) with ETV1.
Take TTATGA: the binding signal is 1.07 fold enrichment (6-mer frequency, TF over GST control) in the assay with FEV; 1.16 fold enrichment (6-mer frequency, TF over GST control) with ETV5; 1.45 fold enrichment (6-mer frequency, TF over GST control) in the assay with HSF1; 1.26 fold enrichment (6-mer frequency, TF over GST control) in the assay with SPIC; 1.05 fold enrichment (6-mer frequency, TF over GST control) with ELF4; 1.07 fold enrichment (6-mer frequency, TF over GST control) in the assay with ELK4. Moreover, the binding signal with ETV2 is 1.09 fold enrichment (6-mer frequency, TF over GST control); with ELF3, 1.31 fold enrichment (6-mer frequency, TF over GST control); with CRX it was 1.99 fold enrichment (6-mer frequency, TF over GST control); in the assay with ETV1, 1.17 fold enrichment (6-mer frequency, TF over GST control).
Turning to CTCCTT, the binding signal with FEV is 1.75 fold enrichment (6-mer frequency, TF over GST control); in the assay with ETV5, 1.62 fold enrichment (6-mer frequency, TF over GST control); in the assay with HSF1 it was 1.61 fold enrichment (6-mer frequency, TF over GST control); in the assay with SPIC, 1.86 fold enrichment (6-mer frequency, TF over GST control); with ELF4, 1.8 fold enrichment (6-mer frequency, TF over GST control); with ELK4, 1.67 fold enrichment (6-mer frequency, TF over GST control). Moreover, the binding signal is 1.7 fold enrichment (6-mer frequency, TF over GST control) with ETV2; 1.96 fold enrichment (6-mer frequency, TF over GST control) with ELF3; 1.57 fold enrichment (6-mer frequency, TF over GST control) with CRX; 1.69 fold enrichment (6-mer frequency, TF over GST control) with ETV1.
Take GGACCT: the binding signal in the assay with FEV was 1.47 fold enrichment (6-mer frequency, TF over GST control); with ETV5, 1.37 fold enrichment (6-mer frequency, TF over GST control); in the assay with HSF1, 1.18 fold enrichment (6-mer frequency, TF over GST control); in the assay with SPIC, 1.46 fold enrichment (6-mer frequency, TF over GST control); with ELF4, 1.42 fold enrichment (6-mer frequency, TF over GST control); in the assay with ELK4, 1.31 fold enrichment (6-mer frequency, TF over GST control). For the same sequence, the binding signal with ETV2 was 1.57 fold enrichment (6-mer frequency, TF over GST control); with ELF3 it was 1.14 fold enrichment (6-mer frequency, TF over GST control); in the assay with CRX, 1.1 fold enrichment (6-mer frequency, TF over GST control); in the assay with ETV1 it was 1.28 fold enrichment (6-mer frequency, TF over GST control).
TAATAA: the binding signal in the assay with FEV is 1.13 fold enrichment (6-mer frequency, TF over GST control); in the assay with ETV5 it was 1.22 fold enrichment (6-mer frequency, TF over GST control); in the assay with HSF1 it was 1.76 fold enrichment (6-mer frequency, TF over GST control); with SPIC, 1.17 fold enrichment (6-mer frequency, TF over GST control); with ELF4, 1.21 fold enrichment (6-mer frequency, TF over GST control); in the assay with ELK4, 1.06 fold enrichment (6-mer frequency, TF over GST control). In addition, the binding signal is 1.17 fold enrichment (6-mer frequency, TF over GST control) with ETV2; 1.21 fold enrichment (6-mer frequency, TF over GST control) in the assay with ELF3; 2.43 fold enrichment (6-mer frequency, TF over GST control) with CRX; 1.12 fold enrichment (6-mer frequency, TF over GST control) with ETV1.
For ATGCTA, the binding signal in the assay with FEV was 1.32 fold enrichment (6-mer frequency, TF over GST control); in the assay with ETV5, 1.33 fold enrichment (6-mer frequency, TF over GST control); with HSF1 it was 1.46 fold enrichment (6-mer frequency, TF over GST control); with SPIC, 1.23 fold enrichment (6-mer frequency, TF over GST control); with ELF4, 1.3 fold enrichment (6-mer frequency, TF over GST control); with ELK4, 1.32 fold enrichment (6-mer frequency, TF over GST control). Moreover, the binding signal with ETV2 was 1.43 fold enrichment (6-mer frequency, TF over GST control); with ELF3, 1.29 fold enrichment (6-mer frequency, TF over GST control); with CRX it was 1.45 fold enrichment (6-mer frequency, TF over GST control); with ETV1, 1.31 fold enrichment (6-mer frequency, TF over GST control).
For TTCAAT, the binding signal is 1.31 fold enrichment (6-mer frequency, TF over GST control) with FEV; 1.32 fold enrichment (6-mer frequency, TF over GST control) with ETV5; 1.27 fold enrichment (6-mer frequency, TF over GST control) with HSF1; 1.43 fold enrichment (6-mer frequency, TF over GST control) with SPIC; 1.33 fold enrichment (6-mer frequency, TF over GST control) with ELF4; 1.42 fold enrichment (6-mer frequency, TF over GST control) in the assay with ELK4. Further, the binding signal in the assay with ETV2 is 1.43 fold enrichment (6-mer frequency, TF over GST control); with ELF3, 1.36 fold enrichment (6-mer frequency, TF over GST control); in the assay with CRX it was 1.38 fold enrichment (6-mer frequency, TF over GST control); in the assay with ETV1, 1.45 fold enrichment (6-mer frequency, TF over GST control).
